# Experimental data from PubChem BioAssay (NCATS).
# Records with an inconclusive call do not appear. A call without a number means that no potency is given here. Calls of active or inactive are those of the source. Calls follow the shape of the dose curve; as a rule, active = well fitted inhibition curve with a large enough effect; inconclusive = small, poorly fitted or top-dose-only effect; inactive = flat fitted curve, though single readings scatter.
# Legend:
# Test in all cases: qHTS profiling for inhibitors of Plasmodium falciparum proliferation (AID 504749); also: nearly all actives have a fitted effect of over 60% in size
# Settings in all cases: P. falciparum in erythrocytes, SYBR Green DNA, 72 h; series mostly up to 28.7 µM
# [1] = tested on: DIV30
# Method in brief: (§1)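 Fluorescence of SYBR Green-bound parasite DNA, read at 485/535 nm, served as the growth measure. Infected erythrocytes were cultured with compound 72 h; artemisinin (0.29 uM) and DMSO wells defined the normalization range.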
# [2] = tested on: Dd2
# Method in brief: as §1
# [3] = tested on: ECU
# Method in brief: as §1
# [4] = tested on: FAB9
# Method in brief: as §1
# [5] = tested on: GB4
# Method in brief: as §1
# [6] = tested on: HB3
# Method in brief: as §1
# [7] = tested on: JCK
# Method in brief: as §1
# [8] = tested on: N140
# Method in brief: as §1
# [9] = tested on: P93_24
# Method in brief: as §1
# [10] = tested on: P94_40
# Method in brief: as §1
# [11] = tested on: PAD
# Method in brief: as §1
# [12] = tested on: PC15
# Method in brief: as §1
# [13] = tested on: PC26
# Method in brief: as §1
# [14] = tested on: PC49
# Method in brief: as §1
# [15] = tested on: SC27B
# Method in brief: as §1
# [16] = tested on: TAB109
# Method in brief: as §1
# [17] = tested on: TAB113
# Method in brief: as §1
# [18] = tested on: TAB165
# Method in brief: as §1
# [19] = tested on: ICS
# Method in brief: as §1
# [20] = tested on: W2
# Method in brief: as §1
# Potency is read from the fitted curve at half-maximal effect.
Compound,Potency [1],Potency [2],Potency [3],Potency [4],Potency [5],Potency [6],Potency [7],Potency [8],Potency [9],Potency [10],Potency [11],Potency [12],Potency [13],Potency [14],Potency [15],Potency [16],Potency [17],Potency [18],Potency [19],Potency [20]
O=C(OCc1ccccc1)c1cccnc1,inactive,inactive,inactive,inactive,inactive,inactive,inactive,inactive,inactive,inactive,inactive,inactive,inactive,inactive,inactive,inactive,inactive,inactive,–,–
CC(C)(C)CC(C)(C)c1ccc(OCCO)cc1,inactive,inactive,inactive,inactive,inactive,inactive,inactive,–,inactive,inactive,inactive,inactive,inactive,inactive,inactive,inactive,inactive,–,inactive,inactive
C[C@H]1O[C@@H](O[C@H]2[C@@H](O)C[C@H](O[C@H]3[C@@H](O)C[C@H](O[C@H]4CC[C@@]5(C)[C@H](CC[C@@H]6[C@@H]5C[C@@H](O)[C@]5(C)[C@@H](C7=CC(=O)OC7)CC[C@]65O)C4)O[C@@H]3C)O[C@@H]2C)C[C@H](O)[C@@H]1O,inactive,inactive,inactive,inactive,inactive,inactive,inactive,inactive,inactive,inactive,inactive,–,–,inactive,inactive,inactive,inactive,inactive,inactive,–
Cc1cc(-c2ccc(N=Nc3c(S(=O)(=O)O)cc4cc(S(=O)(=O)O)cc(N)c4c3O)c(C)c2)ccc1N=Nc1c(S(=O)(=O)O)cc2cc(S(=O)(=O)O)cc(N)c2c1O,inactive,inactive,inactive,inactive,inactive,inactive,inactive,–,–,–,–,inactive,–,inactive,inactive,–,inactive,12.6 µM (active),–,inactive
O=C1NCCN1c1ncc([N+](=O)[O-])s1,inactive,inactive,inactive,inactive,inactive,inactive,inactive,inactive,inactive,inactive,inactive,inactive,inactive,–,inactive,–,inactive,inactive,inactive,inactive
N=C(N)c1ccc(/C=C/c2ccc(C(=N)N)cc2O)cc1,2.13 µM (active),0.112 µM (active),10 µM (active),1.26 µM (active),536 nM (active),11.2 µM (active),inactive,17.8 µM (active),–,8.91 µM (active),–,12.6 µM (active),8.49 µM (active),–,10 µM (active),17.8 µM (active),3.98 µM (active),4.47 µM (active),1.26 µM (active),–
O=[N+]([O-])c1c(Cl)cccc1-c1c[nH]cc1Cl,inactive,inactive,inactive,inactive,inactive,inactive,inactive,inactive,inactive,–,inactive,inactive,inactive,inactive,inactive,inactive,inactive,inactive,–,–
C[C@]12CCC(=O)C[C@@H]1CC[C@@H]1[C@@H]2CC[C@]2(C)C=CC[C@@H]12,inactive,inactive,inactive,inactive,inactive,–,inactive,–,inactive,inactive,inactive,inactive,inactive,inactive,inactive,inactive,inactive,inactive,–,–
CC(=O)Oc1cccc2c1C(=O)c1c(OC(C)=O)cc(C(=O)O)cc1C2=O,inactive,inactive,inactive,inactive,inactive,inactive,inactive,–,inactive,inactive,inactive,inactive,inactive,inactive,inactive,inactive,inactive,inactive,inactive,inactive
O=C(O)CC/C=C\CC[C@@H]1[C@@H](N2CCCCC2)[C@@H](O)C[C@@H]1OCc1ccc(-c2ccccc2)cc1,inactive,inactive,inactive,inactive,inactive,inactive,inactive,inactive,inactive,inactive,inactive,inactive,inactive,inactive,inactive,inactive,inactive,inactive,–,–
COc1cc2c(cc1OC)[C@@H](Cc1cc(OC)c(OC)c(OC)c1)[N+](C)(CCCOC(=O)CC/C=C/CCC(=O)OCCC[N+]1(C)CCc3cc(OC)c(OC)cc3[C@H]1Cc1cc(OC)c(OC)c(OC)c1)CC2 (stereo not given in full),inactive,inactive,inactive,inactive,inactive,inactive,inactive,inactive,inactive,inactive,inactive,inactive,–,inactive,inactive,inactive,inactive,inactive,inactive,inactive
c1ccc2c(c1)Sc1ccccc1N2CCN1CCCC1,12 µM (active),5.62 µM (active),10 µM (active),inactive,7570 nM (active),–,inactive,7.94 µM (active),7.08 µM (active),7.94 µM (active),7.94 µM (active),11.2 µM (active),12 µM (active),–,8.91 µM (active),8.91 µM (active),5.01 µM (active),7.08 µM (active),3.98 µM (active),1.69 µM (active)
CC1=CC(=C(c2ccc(N)cc2)c2ccc(N)cc2)C=CC1=N,5.36 µM (active),2.82 µM (active),2.24 µM (active),11.2 µM (active),536 nM (active),8.91 µM (active),–,2.24 µM (active),2.51 µM (active),1.41 µM (active),2.51 µM (active),11.2 µM (active),5.36 µM (active),–,3.16 µM (active),2.24 µM (active),1.41 µM (active),2 µM (active),1.26 µM (active),0.536 µM (active)
CC/C=C\C/C=C\C/C=C\CCCCCCCC(=O)O,inactive,inactive,inactive,inactive,inactive,inactive,inactive,inactive,inactive,inactive,–,inactive,–,inactive,inactive,inactive,inactive,–,–,inactive
CC(C)OC(=O)Nc1ccc2nc(-c3cscn3)[nH]c2c1,inactive,inactive,inactive,inactive,inactive,inactive,inactive,inactive,inactive,inactive,inactive,inactive,inactive,inactive,inactive,inactive,inactive,inactive,–,inactive
CN1C(C(=O)Nc2ccccn2)C(=O)c2sc(Cl)cc2S1(=O)=O (stereo not given),inactive,inactive,inactive,inactive,inactive,inactive,inactive,inactive,inactive,inactive,inactive,inactive,–,inactive,inactive,inactive,inactive,inactive,–,inactive
S=C1SCN(Cc2ccccc2)CN1Cc1ccccc1,inactive,inactive,inactive,inactive,inactive,inactive,inactive,inactive,–,inactive,inactive,inactive,inactive,inactive,inactive,inactive,inactive,inactive,inactive,inactive
COc1cc(NCCCC(C)N)c2ncccc2c1 (stereo not given),4.78 µM (active),2 µM (active),2.82 µM (active),4.47 µM (active),2130 nM (active),3.55 µM (active),–,5.62 µM (active),2.24 µM (active),4.47 µM (active),0.398 µM (active),3.55 µM (active),1.69 µM (active),inactive,11.2 µM (active),4.47 µM (active),8.91 µM (active),2.24 µM (active),0.891 µM (active),1.51 µM (active)
CCOC(=O)[C@@H](N)CS,inactive,inactive,inactive,inactive,inactive,inactive,inactive,inactive,inactive,inactive,inactive,inactive,inactive,–,inactive,inactive,inactive,inactive,inactive,inactive
CN(C)c1ccc(C(=C2C=CC(=[N+](C)C)C=C2)c2c(O)c(S(=O)(=O)[O-])cc3cc(S(=O)(=O)O)ccc23)cc1,inactive,inactive,inactive,inactive,–,inactive,inactive,inactive,inactive,inactive,inactive,inactive,inactive,inactive,inactive,inactive,inactive,inactive,inactive,inactive
CCCCCc1ccc(C)cc1O,inactive,inactive,inactive,inactive,–,inactive,inactive,inactive,inactive,inactive,inactive,inactive,inactive,inactive,inactive,inactive,inactive,–,7.08 µM (active),–
CC1CCC(NC(=O)N(CCCl)N=O)CC1 (stereo not given),inactive,–,inactive,inactive,–,inactive,inactive,inactive,inactive,inactive,inactive,inactive,inactive,inactive,inactive,inactive,inactive,inactive,inactive,10.7 µM (active)
O=C1c2ccccc2CN2C(=O)c3ccccc3CN12,inactive,inactive,–,inactive,inactive,inactive,inactive,inactive,inactive,inactive,inactive,inactive,inactive,inactive,inactive,inactive,inactive,inactive,inactive,inactive
CC1CCCCN1CCCOC(=O)c1ccccc1 (stereo not given),inactive,inactive,inactive,inactive,–,inactive,inactive,inactive,inactive,inactive,inactive,inactive,inactive,inactive,inactive,inactive,inactive,inactive,inactive,–
C[C@]12CC[C@@H]3c4ccc(OC(=O)c5ccccc5)cc4CC[C@H]3[C@@H]1CC[C@@H]2O,inactive,–,inactive,inactive,inactive,inactive,inactive,inactive,inactive,inactive,inactive,inactive,inactive,inactive,inactive,inactive,inactive,inactive,11.2 µM (active),10.7 µM (active)
